About 83,000 compounds went through this panel and 20% of them were active in at least one assay; those are over-represented in the sample as a whole.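 Note: values are percent growth. 100 is the growth of untreated cells, values between 100 and 0 indicate rising inhibition; between -100 and 0 indicates cell death.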 Values without a mark were called inactive. Calls of active or inactive are those of the source. The calls were made as follows: active = growth percent below 10; inactive = the rest.
test system: HL-60(TB) leukemia; assay: NCI-60 one-dose screen, 48 h (100 = growth as untreated, 0 = no growth, -100 = all killed); settings: 10 µM unless noted

| Structure (SMILES) | growth |
| --- | --- |
| Cc1cc2nc3c4cc(Cl)ccc4n(CC(=O)NCCN(C)C)c3nc2cc1C | 56% |
| CSc1ccc(/C(=N/N=C(N)N)c2ccc(Cl)cc2)cc1 | -45.1% (active) |
| CCc1nn2c(C)cc(C)nc2c1Cc1ccc(/C=C/CN2CCN(CCOCCOCCN3CCN(C/C=C/c4ccc(Cc5c(CC)nn6c(C)cc(C)nc56)cc4)CC3)CC2)cc1 | -51.4% (active) |
| Fc1ccc(-c2cc3nc(C(Cl)Cl)nc(-c4ccc(F)cc4)n3n2)cc1 | -1.81% (active) |
| O=C(CSc1nc2ccccc2c(=O)n1-c1ccc(Cl)c(Cl)c1)Nc1ccc(S(=O)(=O)Nc2ccc(Cl)nn2)cc1 | 106% |
| OCC(Nc1ncnc2ccc(-c3cnc4cnccn34)cc12)c1ccccc1 (stereo not given) | 78.1% |
| CCOC(=O)c1ccc(N/C=C/C(=O)c2ccccc2)cc1 | 84.3% |
| N=C1CC(=O)NN1C(=O)CSc1nc2sc3c(c2c(=O)n1-c1ccc(Cl)cc1)CCCC3 | 108% |
| Cc1noc(C)c1CSc1nc2ccccc2n1-c1ccccc1 | 111% |
| CCn1c2ccccc2c2cc(-n3nncc3-c3ccccc3)ccc21 | 3.73% (active) |
| CCOC(=O)c1c(NCC(=O)Nc2cccc([N+](=O)[O-])c2)sc(C(C)=O)c1C | -18.4% (active) |
| N/C(=N\C(N)=N\c1nc2ccccc2s1)c1cccc(F)c1 | 83% [5 µM] |
| CN1C(=O)/C(=C/C=C/c2ccco2)SC1=S | 99.6% |
| COc1ccc(/C=C2\SC(=Nc3cc(C)[nH]n3)NC2=O)cc1 | 87.1% |
| COc1cc(/C=C2\C(=O)Nc3cc(Cl)ccc32)ccc1OCc1ccc(F)cc1 | 120% |
| O=C(CSc1nnc(-c2ccc(Cl)cc2)n1-c1ccccc1)Nc1cccc(Cl)c1 | 89.8% |
| CC(C)(C)n1nnnc1C(Nc1nccs1)c1cc2cccc3ccc4cccc1c4c32 (stereo not given) | 90.2% |
| COC(=O)CNC(=O)c1cccc(-c2cc(=O)c3c(OC)c(OC)c(OC)cc3o2)c1 | 109% |
| NC(N)=Nc1ccc(Nc2cccc(Nc3ccc(Cl)c(C(F)(F)F)c3)c2)cn1 | -40.5% (active) |
| COC(=O)c1c(C(=O)OC)c2n(CC(=O)Nc3cccc4cccnc34)c3ccccc3n2c1C(=O)c1ccc(C)cc1 | 99.2% |

| Structure (SMILES) | growth |
| --- | --- |
| C=CCn1c(SCC(=O)Nc2ccc(C(=O)/C=C/c3ccc(Br)cc3)cc2)nnc1-c1c[nH]c2ccccc12 | 84.3% |
| NC1[C@H]2CN(c3cnc(C(=O)Nc4cc(F)cc5cccnc45)cn3)C[C@@H]12 (stereo not given in full) | 11.5% |
| COc1ccc(Cn2cc3c(c2-c2ccccc2)CCCc2cnoc2-3)cc1[N+](=O)[O-] | 27% |
| O=C(/C=C/c1csc(Br)n1)NO | -36.2% (active) |
| COc1ccc(COc2ccc(/C=C3/C(=O)Nc4cc(Cl)ccc43)cc2)cc1 | 119% |
| C=C(C)C(=O)O[C@H]1C[C@@]2(C)OC(=CC2=O)/C(C)=C\[C@H]2OC(=O)C(=C)[C@H]12 | -20.9% (active) |
| COc1cc2oc(-c3cccc(NC(=O)c4cc(NC(=O)[C@H](C)N)ccc4Cl)c3)cc(=O)c2c(OC)c1OC | 97.2% |
| COc1ccc(NS(=O)(=O)c2ccc(-c3cnc(C4CC4)o3)cc2)cc1Cl | 3.27% (active) |
| CCOc1ccc(NC2=C(Cl)C(=O)c3nc(C)ccc3C2=O)cc1 | -46.4% (active) |
| NC(N)=Nc1ccc(Oc2cccc(NC(N)=Nc3ccc(I)cc3F)c2)cn1 | 39.3% |
| Cc1cc(=O)n2nc(-c3cn(C)c4ccc(Cl)cc34)sc2n1 | 92.5% |
| CS(=O)(=O)c1ccc(-c2nn(-c3ccccc3)cc2/C=C/C(=O)c2ccc(Br)cc2)cc1 | 51.9% |
| COc1ccc2c(ccn2C(=O)N2c3ccccc3Sc3ccccc32)c1 | 13.7% |
| CC[C@@](C)(NC(=O)C(C)(C)NC(=O)[C@@H](NC(=O)[C@@H]1CCCN1C(=O)C(C)(C)NC(=O)[C@H](CC(C)C)NC(=O)CNC(=O)C(C)(C)NC(=O)[C@@H](NC(=O)C(C)(C)NC(=O)[C@H](CCC(N)=O)NC(=O)[C@H](C)NC(=O)C(C)(C)NC(=O)[C@H](C)NC(=O)C(C)(C)NC(=O)[C@@H]1CCCN1C(=O)C(C)(C)NC(C)=O)C(C)C)C(C)C)C(=O)N[C@@H](CCC(N)=O)C(=O)N[C@@H](CCC(N)=O)C(=O)N[C@H](CO)Cc1ccccc1 | -50.8% [4.25 µM] (active) |
| CN(C)CCCOc1ccc2c(c1)CN(C(=O)c1cc(C(=O)N3Cc4cccc(F)c4C3)ccc1O)C2 | 107% |
| O=S1SC(c2ccccc2)=NN1c1cc(F)cc(F)c1 (stereo not given) | 32.2% |
| C#CCOc1ccc(/C=N/Nc2nc(-c3cc(Cl)ccc3Cl)cs2)cc1 | 91% |
| N#C/C(=C\c1ccc2ccccc2c1)C(=O)Nc1sc2c(c1C#N)CCC2 | 103% |
| O=C(CSc1nc2ccccc2c(=O)n1-c1ccccc1)Nc1ccc(-c2nc3ccc([N+](=O)[O-])cc3[nH]2)cc1 | 89.3% |
| Cc1nc(-c2ccccc2O)ccc1C(=O)N=Nc1c(O)[nH]c2ccc(Br)cc12 | 114% |

Source: PubChem BioAssay (NCI)
